# Measurements taken from PubChem BioAssay (NCATS).
# A number with no mark means an inactive call. Inconclusive results are not listed. Where a call stands in place of a potency, no number is given. Active and inactive are the calls of the source. Unless noted, calls follow the shape of the dose curve; as a rule, active = well fitted curve in the direction sought with a large enough effect; inconclusive = small, poorly fitted or top-dose-only effect, or another doubt; inactive = no such curve, though single readings can be large; an effect the other way counts as inactive or inconclusive.
# Assays:
# [1] = HepG2 viability counterscreen (readout 1: protease activity) against the NCATS DSHEA and TCM libraries (AID 1794841);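 also: cells exposed to compounds for about 24 h before the protease read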
# Method in brief: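 Cytotoxicity was assessed in HepG2 cells plated at 1,000 cells/well and exposed for about 24 hours to a concentration series. Protease activity and ATP content were measured sequentially in each well.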
# [2] = target: Cytochrome P450 2C9 (Homo sapiens) (UniProt P11712); assay: qHTS for inhibitors of CYP2C9 against the NCATS DSHEA and TCM libraries (AID 1919973);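 also: luminogenic pro-luciferin CYP2C9 substrate turned into luciferin with NADPH regeneration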
# Method in brief: (§1)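 Light output from converted D-luciferin reports remaining CYP activity. Compounds preincubate with enzyme and substrate for 15 min; NADPH regeneration (1x final) runs the reaction for 30-45 min.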
# [3] = target: Cytochrome P450 2C19 (Homo sapiens) (UniProt P33261); assay: qHTS for inhibitors of CYP2C19 against the NCATS DSHEA and TCM libraries (AID 1919974);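 also: luminescence from luciferin released by CYP2C19 oxidation of a pro-luciferin substrate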
# Method in brief: as §1
# [4] = Dual reporter qHTS for antagonist of Pregnane X Receptor (hPXR) against the NCATS DSHEA and TCM libraries: Fluorescence Readout (AID 1920061)
# Method in brief: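 HepG2 hPXR-Luc, 2000 cells/well, charcoal-stripped FBS medium; 5 h attach; RIF 2 uM final; 24 h 37C/5% CO2; CellTiter-Fluor 1 h, fluor 405/540; ONE-Glo 30 min RT, lum.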
# [5] = target: Cytochrome P450 3A4 (Homo sapiens) (UniProt P08684); assay: qHTS Assay for Inhibitors and Substrates of Cytochrome P450 3A4 (AID 884); also: potency is read from the fitted curve at half-maximal effect; nearly all actives have a fitted effect of over 50% in size
# Method in brief: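 20 nM human CYP3A4 with 25 uM Luciferin-PPXE (at KM) in 200 mM KPO4, preincubated 10 min with compound; NADPH regeneration started a 60 min RT reaction. Luciferin detected by luminescence, normalized to 57 uM ketoconazole as full inhibition.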
# [6] = target: Cytochrome P450 3A4 (Homo sapiens) (UniProt P08684); assay: qHTS Assay for Activators of Cytochrome P450 3A4 (AID 885); also: nearly all actives have a fitted effect of over 65% in size
# Method in brief: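 Steps: enzyme/substrate mix dispensed; compound added, 10 min RT; NADPH regeneration solution added, 60 min RT; luciferin detection buffer stops reaction; 20 min later luminescence measured.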
# [7] = target: Dual specificity protein kinase CLK4 (Homo sapiens) (UniProt Q9HAZ1); assay: qHTS Assay for Inhibitors of CDC-like Kinase 4 (ADP-Glo Assay) (AID 1771); also: nearly all actives have a fitted effect of over 70% in size; also: potency is read from the fitted curve at half-maximal effect
# Method in brief: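 Kinase reaction: Clk4 at 25 nM, RS repeat peptide substrate at 100 uM, ATP at 1 uM, 1 hr, room temperature. Product ADP detected as luciferase signal via ADP-Glo.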
# [8] = target: Dual specificity protein kinase CLK4 (Homo sapiens) (UniProt Q9HAZ1); assay: qHTS Assay for Inhibitors of CDC-like Kinase 4 (ADP-FP Assay) (AID 1795); also: nearly all actives have a fitted effect of over 60% in size; also: potency is read from the fitted curve at half-maximal effect;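 as to activity change, negative = inhibition: recombinant human CLK4 phosphorylating RS repeat peptide at 1 µM ATP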
# Method in brief: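 Inhibition of ADP formation by 6.25 nM Clk4 is measured using 1 uM ATP and 100 uM RS repeat peptide over one hour. Produced ADP displaces a fluorescent tracer from antibody, lowering polarization.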
# [9] = AP1 Signaling Pathway (AID 357; active = well fitted curve in either direction with a large enough effect, not every such curve was filed as active;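 also: ME-180 reporter cells stimulated with EGF at its EC50 level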); conditions: ME-180 (cervical carcinoma) AP-1-bla reporter, EGF-induced, beta-lactamase ratio, 5 h; at 7.69 µM (top of the series) unless noted
# Method in brief: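 AP-1-bla ME-180 cells, Opti-MEM + 0.5% dialyzed FBS, plated overnight 37 °C. Cpd titration + EC50 EGF, 5 h 37 °C. CCF4 2.5 h RT; ex 405, em 460/530 ratio → %activity, AC50.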
# [10] = target: 3',5'-cyclic-AMP phosphodiesterase 4B (Homo sapiens) (UniProt Q07343); assay: qHTS Assay for Inhibitors of PDE-IV (AID 607; active = well fitted activation curve with a large enough effect in the main read-out, with a control signal flat, not every such curve was filed as active)
# Method in brief: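 The readout is membrane depolarisation from a cAMP-sensing CNG channel, detected with a potential dye at ex 535/em 590. Cells were HEK293-derived (endogenous PDE-IV) at 1000 cells/well, titrated up to 22.9 uM final.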
# [11] = target: Cytochrome P450 2C19 (Homo sapiens) (UniProt P33261); assay: qHTS Assay for Inhibitors and Substrates of Cytochrome P450 2C19 (AID 899); also: nearly all actives have a fitted effect of over 60% in size; also: potency is read from the fitted curve at half-maximal effect
# Method in brief: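 Human CYP2C19 (5nM) with Luciferin-H EGE at 10uM (its KM) in 50mM KPO4 was preincubated with compound for 10 min at 37C. NADPH regeneration started a 60 min 37C reaction. Luciferin was read by luminescence, normalized to 57uM ketoconazole.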
# Chain of Dual specificity protein kinase CLK4 (Homo sapiens) (Q9HAZ1 whole entry, looked up): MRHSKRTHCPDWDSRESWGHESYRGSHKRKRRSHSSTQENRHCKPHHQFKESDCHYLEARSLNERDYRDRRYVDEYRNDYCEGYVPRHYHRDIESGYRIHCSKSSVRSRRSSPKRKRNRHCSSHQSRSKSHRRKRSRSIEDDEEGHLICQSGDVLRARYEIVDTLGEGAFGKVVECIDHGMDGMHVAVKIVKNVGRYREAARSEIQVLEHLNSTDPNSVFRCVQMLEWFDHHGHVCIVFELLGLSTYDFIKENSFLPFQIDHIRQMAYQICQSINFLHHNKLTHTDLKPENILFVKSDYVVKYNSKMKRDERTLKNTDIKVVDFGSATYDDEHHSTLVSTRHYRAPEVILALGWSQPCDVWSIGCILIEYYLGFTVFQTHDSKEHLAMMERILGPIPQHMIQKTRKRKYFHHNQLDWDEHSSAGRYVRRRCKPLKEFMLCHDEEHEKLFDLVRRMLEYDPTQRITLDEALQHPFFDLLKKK
# Chain of Cytochrome P450 3A4 (Homo sapiens) (P08684 whole entry, looked up): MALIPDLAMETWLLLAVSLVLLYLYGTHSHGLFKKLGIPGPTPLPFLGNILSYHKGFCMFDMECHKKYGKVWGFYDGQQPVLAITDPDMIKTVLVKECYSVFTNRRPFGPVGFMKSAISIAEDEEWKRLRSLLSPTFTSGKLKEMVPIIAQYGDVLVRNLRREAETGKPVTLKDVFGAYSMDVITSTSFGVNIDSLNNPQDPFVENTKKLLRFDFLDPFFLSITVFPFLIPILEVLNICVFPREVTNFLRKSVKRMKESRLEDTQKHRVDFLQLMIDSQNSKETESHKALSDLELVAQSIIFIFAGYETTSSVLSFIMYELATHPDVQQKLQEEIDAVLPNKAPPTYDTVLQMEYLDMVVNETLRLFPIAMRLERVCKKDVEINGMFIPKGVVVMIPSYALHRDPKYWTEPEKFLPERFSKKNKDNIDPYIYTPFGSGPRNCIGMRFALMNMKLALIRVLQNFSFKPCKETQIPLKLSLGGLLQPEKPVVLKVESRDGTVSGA
# Chain of Cytochrome P450 2C19 (Homo sapiens) (P33261 whole entry, looked up): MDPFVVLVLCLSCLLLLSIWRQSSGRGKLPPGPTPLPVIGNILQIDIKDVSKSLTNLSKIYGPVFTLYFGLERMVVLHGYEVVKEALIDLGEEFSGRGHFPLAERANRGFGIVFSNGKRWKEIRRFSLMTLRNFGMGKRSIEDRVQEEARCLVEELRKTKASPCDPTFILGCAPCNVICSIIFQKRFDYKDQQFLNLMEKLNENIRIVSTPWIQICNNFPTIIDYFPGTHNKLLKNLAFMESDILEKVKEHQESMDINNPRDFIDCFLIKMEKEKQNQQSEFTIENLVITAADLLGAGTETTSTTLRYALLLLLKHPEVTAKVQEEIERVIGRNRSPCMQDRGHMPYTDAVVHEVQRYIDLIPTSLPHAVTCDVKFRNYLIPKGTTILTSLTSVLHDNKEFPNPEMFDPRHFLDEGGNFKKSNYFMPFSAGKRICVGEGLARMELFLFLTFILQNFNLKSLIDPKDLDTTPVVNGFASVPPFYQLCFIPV
# Chain of Cytochrome P450 2C9 (Homo sapiens) (P11712 whole entry, looked up): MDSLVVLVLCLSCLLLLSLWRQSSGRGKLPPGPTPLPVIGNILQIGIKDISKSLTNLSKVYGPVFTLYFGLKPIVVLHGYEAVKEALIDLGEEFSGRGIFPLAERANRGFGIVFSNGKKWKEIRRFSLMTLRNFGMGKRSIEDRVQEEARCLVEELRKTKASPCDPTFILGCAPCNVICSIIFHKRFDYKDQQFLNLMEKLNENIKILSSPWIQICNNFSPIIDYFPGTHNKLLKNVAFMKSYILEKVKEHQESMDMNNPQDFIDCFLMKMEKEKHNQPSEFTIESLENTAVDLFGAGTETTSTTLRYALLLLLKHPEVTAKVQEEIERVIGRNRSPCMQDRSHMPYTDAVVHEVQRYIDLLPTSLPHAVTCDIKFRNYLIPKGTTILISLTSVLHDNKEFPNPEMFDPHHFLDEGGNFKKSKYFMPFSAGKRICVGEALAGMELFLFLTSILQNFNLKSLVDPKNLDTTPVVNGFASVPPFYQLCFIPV
# Chain of 3',5'-cyclic-AMP phosphodiesterase 4B (Homo sapiens) (Q07343 whole entry, looked up): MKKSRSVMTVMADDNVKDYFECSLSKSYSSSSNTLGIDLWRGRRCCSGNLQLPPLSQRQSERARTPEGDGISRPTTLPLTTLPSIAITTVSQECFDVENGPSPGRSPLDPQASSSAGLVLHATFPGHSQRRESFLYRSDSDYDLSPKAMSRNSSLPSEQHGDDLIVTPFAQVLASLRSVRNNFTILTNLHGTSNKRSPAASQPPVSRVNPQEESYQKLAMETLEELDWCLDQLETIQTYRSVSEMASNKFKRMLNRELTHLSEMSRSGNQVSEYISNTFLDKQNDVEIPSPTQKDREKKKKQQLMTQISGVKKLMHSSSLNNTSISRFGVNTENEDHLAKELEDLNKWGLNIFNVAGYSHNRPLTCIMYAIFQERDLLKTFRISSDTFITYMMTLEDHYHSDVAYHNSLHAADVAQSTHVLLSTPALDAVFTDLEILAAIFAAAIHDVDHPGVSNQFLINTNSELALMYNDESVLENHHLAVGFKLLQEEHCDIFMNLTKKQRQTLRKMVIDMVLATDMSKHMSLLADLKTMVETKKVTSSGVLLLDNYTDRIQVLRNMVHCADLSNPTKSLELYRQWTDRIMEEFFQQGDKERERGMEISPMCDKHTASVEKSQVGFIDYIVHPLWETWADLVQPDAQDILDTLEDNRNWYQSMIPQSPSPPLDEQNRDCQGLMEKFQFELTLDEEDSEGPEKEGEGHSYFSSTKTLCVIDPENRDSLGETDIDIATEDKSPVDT
compound,measurement,setting,value
CC(=O)OC1CC2CCC1(C)C2(C)C (stereo unspecified),outcome,[1],inactive
same,Potency,[2],inactive
same,Potency,[3],inactive
same,outcome,[4],inactive
COc1ccccc1CNc1ncnc2ccc(-c3cccc(NS(C)(=O)=O)c3)cc12,Potency,[5],3.16 µM (active)
same,outcome,[6],inactive
same,Potency,[7],14.1 µM (active)
same,Potency,[8],7.08 µM (active)
CCCCCC/C=C\CCCCCCCC(=O)O,outcome,[1],inactive
same,outcome,[4],inactive
COc1cccc(-c2nc(NCCN3CCOCC3)c3ccccc3n2)c1,"activity change, negative = inhibition",[9],6.11%
same,Potency,[10],inactive
same,outcome,[6],inactive
same,Potency,[7],15.8 µM (active)
CN(C)C(=O)c1ccc(-c2cc(NCc3ccccc3)ncn2)cc1,"activity change, negative = inhibition",[9],-9.2%
same,Potency,[10],inactive
same,Potency,[7],31.6 µM (active)
CC1=CCC(=C(C)C)CC1,outcome,[1],inactive
same,Potency,[2],inactive
same,outcome,[4],inactive
Cn1cc(-c2nc3cnc(N4CCNCC4)nc3n(CCc3ccccc3)c2=O)c2ccccc21,Potency,[10],inactive
same,outcome,[6],inactive
same,Potency,[11],2 µM (active)
same,Potency,[7],inactive
same,Potency,[8],inactive
CCCCCCCCCCCCCCCCCCCCCC(=O)O,outcome,[1],inactive
same,Potency,[2],inactive
same,outcome,[4],inactive
CC1=CCC(O)(C(C)C)CC1 (stereo unspecified),outcome,[1],inactive
same,Potency,[2],inactive
same,Potency,[3],inactive
same,outcome,[4],inactive
Clc1ccccc1-c1ccc2ncnc(NCCN3CCOCC3)c2c1,outcome,[6],inactive
same,Potency,[7],25.1 µM (active)
CC12CC3(O)OC(O1)C1(COC(=O)c4ccc(O)cc4)C3CC21OC1OC(CO)C(O)C(O)C1O (stereo unspecified),outcome,[1],inactive
same,Potency,[2],inactive
same,outcome,[4],inactive
O=c1c(-c2ccccc2)nc2cncnc2n1Cc1ccccc1,"activity change, negative = inhibition",[9],-16.6%
same,Potency,[7],inactive
same,Potency,[8],inactive
COc1ccc2[nH]cc(CCNc3nc(-c4ccccc4OC)nc4ccccc34)c2c1,"activity change, negative = inhibition",[9],23.7%
same,Potency,[10],inactive
same,Potency,[5],2.51 µM (active)
same,outcome,[6],inactive
same,Potency,[11],5.01 µM (active)
same,Potency,[7],35.5 µM (active)
COCCn1c(=O)c(-c2cccc(C#N)c2)nc2cnc(OCc3ccccc3)nc21,"activity change, negative = inhibition",[9],-20.4%
same,Potency,[10],inactive
same,outcome,[6],inactive
same,Potency,[11],inactive
same,Potency,[7],inactive
